# Compounds with a hit are over-represented: about 7.4% of the library has one in this group of screens.
# Rab9 promoter act: activators of Rab9 promoter; Huh7 Rab9 promoter-luciferase reporter, luminescence, 24 h; Potency, µM (highest dose often 9.22 µM), usual class: activators; hit rate 2.8% among 320,000; AID 485297; note: nearly all actives have a fitted effect of over 60% in size
#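 Promoter activation is measured as luciferase luminescence in Huh7 cells stably transfected with a Rab9 promoter–luciferase construct, following 24 h compound exposure at 37 °C and 10 min reagent incubation at ambient temperature.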
# NPC1 prom act: activates the NPC1 promoter; Huh7 NPC1 promoter luciferase reporter, 24 h; Potency, µM (highest dose often 9.22 µM), usual class: activators; hit rate 2.4% among 320,000; note: nearly all actives have a fitted effect of over 60% in size
#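 Compounds in DMSO were transferred onto Huh7 NPC1-luciferase reporter cells pre-incubated 2 h; after 24 h at 37 °C, Amplite reagent was dispensed and luminescence recorded 10 min later.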
# FLuc counter: inhibits or activates purified firefly luciferase, miR-21 counter-screen. P08659. purified FLuc, Km substrates, luminescence inhibition. Potency, µM (series often up to 57.5 µM), most hits filed as inhibitors. hit rate 6.9% among 360,000; note: nearly all actives have a fitted effect of over 55% in size
# Target sequence (P08659 whole entry, looked up): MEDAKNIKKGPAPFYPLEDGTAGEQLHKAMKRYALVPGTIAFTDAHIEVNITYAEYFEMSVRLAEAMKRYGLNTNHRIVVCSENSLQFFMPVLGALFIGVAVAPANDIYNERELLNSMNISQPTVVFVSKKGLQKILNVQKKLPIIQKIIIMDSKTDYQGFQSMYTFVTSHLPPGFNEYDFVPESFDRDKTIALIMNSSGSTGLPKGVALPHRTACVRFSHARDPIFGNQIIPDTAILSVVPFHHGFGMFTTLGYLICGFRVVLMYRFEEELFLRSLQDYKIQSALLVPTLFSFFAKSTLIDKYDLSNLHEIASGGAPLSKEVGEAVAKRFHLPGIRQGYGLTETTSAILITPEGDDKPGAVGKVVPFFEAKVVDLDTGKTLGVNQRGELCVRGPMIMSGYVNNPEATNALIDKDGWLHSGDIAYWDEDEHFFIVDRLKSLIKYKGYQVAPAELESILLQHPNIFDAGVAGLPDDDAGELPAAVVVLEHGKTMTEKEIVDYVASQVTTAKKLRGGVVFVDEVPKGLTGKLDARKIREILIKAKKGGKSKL
#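 Purified P. pyralis luciferase, 10 nM final, with Km-level 10 uM D-luciferin and 10 uM ATP in 50 mM Tris acetate pH 7.5, 10 mM Mg acetate, 0.01% Tween-20, 0.05% BSA; 6-point qHTS titration about 60 µM downward; luminescence read.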
# SMN2 splice up: enhancers of SMN2 splice variant expression; HEK293 SMN2-luciferase splicing reporter, luminescence, 30-36 h; Potency, µM (titrated, usually from 46.1 µM), hits mostly activators; hit rate 2.8% among 210,000; AID 1458; note: nearly all actives have a fitted effect of over 55% in size
#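 qHTS luciferase splicing reporter: luminescence rises when SMN2 exon 7 is included in transfected HEK293 cells. Compound exposure lasted 30-36 h at 37C, with 4.5 mM final sodium butyrate as control, followed by a ONE-Glo read.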
# p53 reactivation: re-activators of mutant p53 | H1299 p53-A138V BP100-luciferase reporter, luminescence, 24 h | hit rate 0.063% among 320,000 | Potency, µM (titrated, usually from 92.2 µM), usual class: activators | AID 504706; note: nearly all actives have a fitted effect of over 45% in size
#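 p53-null H1299 cells stably carrying temperature-sensitive p53-A138V and a BP100-luciferase reporter were pinned with compounds (4-point, 1:5 series) and held 24 hrs at 37 deg C. Luminescence was read 10 min after detection reagent.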
# ELG1 genotoxic: inducers of genotoxicity in HEK293T ELG1-luciferase cells; Potency, µM (titrated, usually from 46 µM), hits mostly activators; HEK293T ELG1-luciferase reporter, luminescence, 16 h; AID 504466; hit rate 1.3% among 330,000; note: nearly all actives have a fitted effect of over 60% in size
#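 16 hr compound incubation (37 °C, 5% CO2) of HEK293T cells carrying luciferase-tagged ELG1; luciferase then measured by ONE-Glo luminescence after 30 min at RT.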
# Hits are given with their value; . = inactive; ? = inconclusive; / = no result shown; [ ] = dose if it differs, or a comment. Calls come from the whole dose curve; as a rule, active = well fitted curve in the direction sought with a large enough effect; inconclusive = small, poorly fitted or top-dose-only effect, or another doubt; inactive = no such curve, though single readings can be large; an effect the other way counts as inactive or inconclusive.
SMILES,Rab9 promoter act,NPC1 prom act,FLuc counter,SMN2 splice up,p53 reactivation,ELG1 genotoxic
CCn1c(C)cc(/C=C2\SC(=O)N(CC(=O)Nc3ccc(C)c(C)c3)C2=O)c1C,.,.,.,.,.,.
O=C(c1cc2ccc3cccnc3c2[nH]1)N1CCCCC1,/,/,1.2µM,/,/,/
Cc1cccc(C(=O)Nc2sc(C)c(-c3ccccc3)c2C#N)c1,1.6µM,2.8µM,4.3µM,?,?,?
CC(=O)c1cccc(NC(=O)c2oc(=O)c3ccccc3c2-c2ccccc2)c1,/,/,.,/,/,/
COc1ccc(CN(C(=O)c2cc3ccccc3oc2=O)C2CCS(=O)(=O)C2)cc1OC (centres undefined),?,3.98µM,19µM,?,?,?
COc1ccc(NC(=O)c2ccc(OCC3CCCO3)cc2)cc1Cl (centres undefined),?,?,2.4µM,/,.,.
COc1ccc(N=C2O/C(=C/c3sc(=S)n(CC4CCCO4)c3O)N=C2C#N)cc1 (centres undefined),.,.,2.39µM,/,.,.
O=C(Cn1cc(S(=O)(=O)N2CCN(c3ccccc3F)CC2)c2ccccc2c1=O)Nc1cccc(C(F)(F)F)c1,/,/,.,.,/,/
Cc1ccc(C(=O)/C=C/c2cn(CC(O)CN3CCOCC3)c3ccccc23)cc1 (centres undefined),.,.,?,.,?,.
O=C(Nc1cccc(C(=O)OCc2cc(=O)n3c4c(sc3n2)CCCC4)c1)c1ccccc1,/,/,2.39µM,/,/,/
O=C(NCCS(=O)(=O)N1CCN(c2ccc(F)cc2)CC1)c1ccco1,.,.,.,/,.,.
Cc1ccc(NC(=S)c2nc3ccccc3[nH]2)cc1,0.631µM,3.98µM,0.675µM,28.2µM,.,?
CC(C)(C)c1ccc(-c2noc(C(=O)NN)n2)cc1,.,.,?,/,.,.
Cc1ccc(S(=O)(=O)NCC(=O)N(CC(=O)NCC2CCCO2)Cc2ccc(Cl)cc2)cc1 (centres undefined),.,.,.,/,.,.
C[C@@]12CCC(=O)C=C1C=CC1C2CC[C@]2(C)C1CC[C@@]21CCC(=O)O1 (some centres undefined),/,/,/,.,/,/
COC(=O)c1ccc(C(NC(=O)OCc2ccccc2)/C(I)=C/[C@@H](C)C(=O)Nc2ccccc2)cc1 (some centres undefined),/,/,/,.,/,/
CC1=C(C(=O)Nc2cccnc2)C(c2ccccc2)n2nc(-c3ccc(O)cc3)nc2N1 (centres undefined),/,/,.,.,/,/
CCCCNC(=S)N/N=C/c1cccc(OCC)c1O,.,.,.,/,.,.
CCOC(=O)CCCNC(=O)N1CCc2nc(COc3ccccc3)c3c(c2C1)CO[C@@H](C)C3,/,/,/,.[9.22 µM],/,/
COc1cccc(-c2cc(C(=O)N3CCN(c4ncccn4)CC3)c3ccccc3n2)c1,.,.,?,35µM,.,.
CCOc1ccc(CNCc2c(C(=O)O)n(Cc3ccccc3F)c3cc(OC)ccc23)cc1,/,/,.,/,/,/
O=C(N/N=C/c1cccc(C(F)(F)F)c1)c1ccc(O)cc1,.,.,17µM,.,.,.
O=C(Nc1ccccc1)C1=C[C@@H](C2CC2)C[C@@H](OCc2ccc(CO)cc2)O1,.,.,11µM,/,.,.
CC(=O)c1ccc(NC(=O)Cn2c(-n3nc(C)cc3C)nc(C)cc2=O)cc1,/,/,.,/,/,/
O=C(Nc1ccc(C(=O)N2CCCC2)cc1)c1ccccc1F,?,?,?,?,?,8.2µM
SMILES,Rab9 promoter act,NPC1 prom act,FLuc counter,SMN2 splice up,p53 reactivation,ELG1 genotoxic
COc1ccc(NC(=O)N2CCCC3(CCN(C(=O)c4c(C)noc4C)CC3)C2)cc1,/,/,/,.,/,/
COc1ccc(/C=C(\C#N)C(=O)N2CCOCC2)cc1Br,.,.,.,.,.,.
COc1ccc(NC(=O)c2cc3ccccc3o2)cc1,0.56µM,1.6µM,3.8µM,?,.,6.5µM
[O-]/[N+](=C\c1ccncc1)c1ccc(Br)cc1,?,?,8.5µM,/,?,?
Brc1ccc(-c2csc(-c3ccncc3)n2)cc1,?,.,4.8µM,?,?,?
C=CCn1c(CCCOc2ccc(Cl)cc2Cl)nnc1SCC(=O)Nc1nccs1,.,.,13µM,.,.,.
Nc1ccc(-c2nc3c(ccc4ccccc43)[nH]2)cc1,?,?,2.4µM,/,.,?

# Screening results deposited in PubChem by National Center for Advancing Translational Sciences (NCATS).
